Laboratory results taken from article PMC11006913.

Assays:
Assay in all cases: PBM; 200 nM protein, PBS
Details in all cases: dsDNA, one strand shown
VAX1 [1] = biological target: VAX1 (Homo sapiens, UniProt Q5SQQ9 86-172)
VAX1 [2] = biological target: VAX1 (Homo sapiens, UniProt Q5SQQ9 86-172, T142I)
VAX1 [3] = biological target: VAX1 (Homo sapiens, UniProt Q5SQQ9 86-172, K157R)
NKX3-2 [4] = biological target: NKX3-2 (Homo sapiens, UniProt P78367 192-278, P234S)
NKX3-2 [5] = biological target: NKX3-2 (Homo sapiens, UniProt P78367 192-278)
Sequence of NKX3-2 (Homo sapiens, UniProt P78367 192-278) (P78367 192-278): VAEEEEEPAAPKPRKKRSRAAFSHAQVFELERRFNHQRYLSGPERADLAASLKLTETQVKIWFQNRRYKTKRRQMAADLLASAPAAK

Sequence of VAX1 (Homo sapiens, UniProt Q5SQQ9 86-172, K157R) (Q5SQQ9 86-172 K157R): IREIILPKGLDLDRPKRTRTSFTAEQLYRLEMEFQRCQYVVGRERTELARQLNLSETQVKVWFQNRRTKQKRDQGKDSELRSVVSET
Sequence of VAX1 (Homo sapiens, UniProt Q5SQQ9 86-172) (Q5SQQ9 86-172): as the sequence (Q5SQQ9 86-172 K157R) above, with R72K counted along it
Sequence of VAX1 (Homo sapiens, UniProt Q5SQQ9 86-172, T142I) (Q5SQQ9 86-172 T142I): as the sequence (Q5SQQ9 86-172 K157R) above, with T57I, R72K counted along it
Sequence of NKX3-2 (Homo sapiens, UniProt P78367 192-278, P234S) (P78367 192-278 P234S): as the sequence (P78367 192-278) above, with P43S counted along it

Sequence	binding signal (VAX1 [1])	binding signal (VAX1 [2])	binding signal (VAX1 [3])	binding signal (NKX3-2 [4])	binding signal (NKX3-2 [5])
GAGAATCC	6.95 upbm affinity estimate (log intensity, higher = more binding, comparable within an allelic series)	7.22 upbm affinity estimate (log intensity, higher = more binding, comparable within an allelic series)	7.13 upbm affinity estimate (log intensity, higher = more binding, comparable within an allelic series)		
ACAATAAT	11.2 upbm affinity estimate (log intensity, higher = more binding, comparable within an allelic series)	11 upbm affinity estimate (log intensity, higher = more binding, comparable within an allelic series)	10.9 upbm affinity estimate (log intensity, higher = more binding, comparable within an allelic series)		
GGTCTCCA	7.04 upbm affinity estimate (log intensity, higher = more binding, comparable within an allelic series)	7.37 upbm affinity estimate (log intensity, higher = more binding, comparable within an allelic series)	7.2 upbm affinity estimate (log intensity, higher = more binding, comparable within an allelic series)		
CGCCGCTC	7.19 upbm affinity estimate (log intensity, higher = more binding, comparable within an allelic series)	7.18 upbm affinity estimate (log intensity, higher = more binding, comparable within an allelic series)	7.31 upbm affinity estimate (log intensity, higher = more binding, comparable within an allelic series)		
AAGTAGCT	9.67 upbm affinity estimate (log intensity, higher = more binding, comparable within an allelic series)	9.41 upbm affinity estimate (log intensity, higher = more binding, comparable within an allelic series)	9.35 upbm affinity estimate (log intensity, higher = more binding, comparable within an allelic series)	11.8 upbm affinity estimate (log intensity, higher = more binding, comparable within an allelic series)	11.9 upbm affinity estimate (log intensity, higher = more binding, comparable within an allelic series)
CCGGTGCC	7.09 upbm affinity estimate (log intensity, higher = more binding, comparable within an allelic series)	7.25 upbm affinity estimate (log intensity, higher = more binding, comparable within an allelic series)	7.13 upbm affinity estimate (log intensity, higher = more binding, comparable within an allelic series)		
ATCGTTCA	9.46 upbm affinity estimate (log intensity, higher = more binding, comparable within an allelic series)	9.08 upbm affinity estimate (log intensity, higher = more binding, comparable within an allelic series)	9.31 upbm affinity estimate (log intensity, higher = more binding, comparable within an allelic series)		
CATTTAAG	10.9 upbm affinity estimate (log intensity, higher = more binding, comparable within an allelic series)	10.6 upbm affinity estimate (log intensity, higher = more binding, comparable within an allelic series)	10.6 upbm affinity estimate (log intensity, higher = more binding, comparable within an allelic series)		
GTGATAAC	9.19 upbm affinity estimate (log intensity, higher = more binding, comparable within an allelic series)	8.78 upbm affinity estimate (log intensity, higher = more binding, comparable within an allelic series)	8.95 upbm affinity estimate (log intensity, higher = more binding, comparable within an allelic series)		
CGGGGGAC	7.24 upbm affinity estimate (log intensity, higher = more binding, comparable within an allelic series)	7.14 upbm affinity estimate (log intensity, higher = more binding, comparable within an allelic series)	6.94 upbm affinity estimate (log intensity, higher = more binding, comparable within an allelic series)		
CTCCGTGC	6.97 upbm affinity estimate (log intensity, higher = more binding, comparable within an allelic series)	7.18 upbm affinity estimate (log intensity, higher = more binding, comparable within an allelic series)	6.81 upbm affinity estimate (log intensity, higher = more binding, comparable within an allelic series)		
AGTCAGGG	7.19 upbm affinity estimate (log intensity, higher = more binding, comparable within an allelic series)	7.36 upbm affinity estimate (log intensity, higher = more binding, comparable within an allelic series)	7.15 upbm affinity estimate (log intensity, higher = more binding, comparable within an allelic series)		
CGGCAAGA	7.12 upbm affinity estimate (log intensity, higher = more binding, comparable within an allelic series)	7.22 upbm affinity estimate (log intensity, higher = more binding, comparable within an allelic series)	7.11 upbm affinity estimate (log intensity, higher = more binding, comparable within an allelic series)		
CGTCATGA	8.84 upbm affinity estimate (log intensity, higher = more binding, comparable within an allelic series)	8.58 upbm affinity estimate (log intensity, higher = more binding, comparable within an allelic series)	8.62 upbm affinity estimate (log intensity, higher = more binding, comparable within an allelic series)		
ACCCTCGC	7.12 upbm affinity estimate (log intensity, higher = more binding, comparable within an allelic series)	7.19 upbm affinity estimate (log intensity, higher = more binding, comparable within an allelic series)	7.13 upbm affinity estimate (log intensity, higher = more binding, comparable within an allelic series)		
ACTAAAGA	9.49 upbm affinity estimate (log intensity, higher = more binding, comparable within an allelic series)	9.21 upbm affinity estimate (log intensity, higher = more binding, comparable within an allelic series)	9.23 upbm affinity estimate (log intensity, higher = more binding, comparable within an allelic series)		
CAATCTAG	9.1 upbm affinity estimate (log intensity, higher = more binding, comparable within an allelic series)	8.87 upbm affinity estimate (log intensity, higher = more binding, comparable within an allelic series)	8.9 upbm affinity estimate (log intensity, higher = more binding, comparable within an allelic series)		
CGTAATGA	12.7 upbm affinity estimate (log intensity, higher = more binding, comparable within an allelic series)	12.2 upbm affinity estimate (log intensity, higher = more binding, comparable within an allelic series)	12.2 upbm affinity estimate (log intensity, higher = more binding, comparable within an allelic series)		
CGTTGGGC	7.21 upbm affinity estimate (log intensity, higher = more binding, comparable within an allelic series)	7.31 upbm affinity estimate (log intensity, higher = more binding, comparable within an allelic series)	7.23 upbm affinity estimate (log intensity, higher = more binding, comparable within an allelic series)		
ACTAACGA	9.28 upbm affinity estimate (log intensity, higher = more binding, comparable within an allelic series)	8.88 upbm affinity estimate (log intensity, higher = more binding, comparable within an allelic series)	9.23 upbm affinity estimate (log intensity, higher = more binding, comparable within an allelic series)		
CGCTAGCG	7.32 upbm affinity estimate (log intensity, higher = more binding, comparable within an allelic series)	7.37 upbm affinity estimate (log intensity, higher = more binding, comparable within an allelic series)	7.28 upbm affinity estimate (log intensity, higher = more binding, comparable within an allelic series)		
ATAACGTG	9.01 upbm affinity estimate (log intensity, higher = more binding, comparable within an allelic series)	8.66 upbm affinity estimate (log intensity, higher = more binding, comparable within an allelic series)	8.79 upbm affinity estimate (log intensity, higher = more binding, comparable within an allelic series)		
AAGGTCAT	9.64 upbm affinity estimate (log intensity, higher = more binding, comparable within an allelic series)	9.26 upbm affinity estimate (log intensity, higher = more binding, comparable within an allelic series)	9.4 upbm affinity estimate (log intensity, higher = more binding, comparable within an allelic series)		
CAGCGCAC	7.28 upbm affinity estimate (log intensity, higher = more binding, comparable within an allelic series)	7.22 upbm affinity estimate (log intensity, higher = more binding, comparable within an allelic series)	7.26 upbm affinity estimate (log intensity, higher = more binding, comparable within an allelic series)		
CAAATCTA	8.78 upbm affinity estimate (log intensity, higher = more binding, comparable within an allelic series)	8.51 upbm affinity estimate (log intensity, higher = more binding, comparable within an allelic series)			
